Consider nine compounds from PubChem BioAssay (Tox21).

Where “and” joins values, the source holds several entries; their conditions need not be identical. Identical values can stand only once. Results filed as inconclusive are left out. Some compounds were tested as several samples or in several runs, with calls that do not always agree. Calls of active or inactive are those of the source. Unless noted, calls follow the shape of the dose curve; as a rule, active = well fitted curve in the direction sought with a large enough effect in the repeat runs; inconclusive = weak or mixed curves; inactive = no such curve, though single readings can be large; an effect the other way counts as inactive or inconclusive.

The nature of experiment [1]: A CellTox Green Cytotoxicity Assay to monitor cytotoxicity in HEK293 cells - 32 hour (AID 1224881). Also: nearly all actives have a fitted effect of over 40% in size. Also: potency is read from the fitted curve at half-maximal effect. In a few lines: (§1)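 Real-time, in one plate: 600 HEK293 cells/well with dead-cell DNA dye, pinned compound after 5 h, 37 C incubation over 40 h; viable cells give no appreciable fluorescence.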
Experiment [2] in a line: A CellTox Green Cytotoxicity Assay to monitor cytotoxicity in HepG2 cells - 0 hour (AID 1224882). Also: nearly all actives have a fitted effect of over 35% in size. The gist of the method:
(§2)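 Cytotoxicity was tracked as dead-cell DNA fluorescence in HepG2 cells treated with test compounds at 37 C; each time-point value comes from one kinetic series spanning 0, 8, 16, 24, 32 and 40 h.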

A short description of experiment [3]: A CellTox Green Cytotoxicity Assay to monitor cytotoxicity in HepG2 cells - 32 hour (AID 1224883). Also: nearly all actives have a fitted effect of over 50% in size. Also: potency is read from the fitted curve at half-maximal effect. The gist of the method:
as §2

Experiment [4] can be described thus: A CellTox Green Cytotoxicity Assay to monitor cytotoxicity in HEK293 cells - 8 hour (AID 1224884). Also: nearly all actives have a fitted effect of over 35% in size. Also: potency is read from the fitted curve at half-maximal effect. The gist of the method:
as §1

The nature of experiment [5]: qHTS RealTime-Glo MT Cell Viability Assay in HepG2 cells - 16 hour (AID 1224885). Also: nearly all actives have a fitted effect of over 50% in size. In a few lines:
(§3)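 Luminescence read-out: viable HepG2 cells reduce a prosubstrate to a NanoLuc substrate, giving a signal proportional to live cell number. Reads taken at 0, 8, 16, 24, 32 and 40 h of compound exposure at 37 C.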

The nature of experiment [6]: qHTS RealTime-Glo MT Cell Viability Assay in HEK293 cells - 24 hour (AID 1224886). Also: nearly all actives have a fitted effect of over 50% in size. Also: potency is read from the fitted curve at half-maximal effect. The gist of the method:
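Nonlytic real-time viability readout: viable cells convert prosubstrate to NanoLuc substrate, giving luminescence proportional to live cell number. HEK293, 600 cells/well, compound added after 5 h, continuous culture at 37 C.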

A short description of experiment [7]: qHTS RealTime-Glo MT Cell Viability Assay in HEK293 cells - 8 hour (AID 1224887). Also: nearly all actives have a fitted effect of over 50% in size. Also: potency is read from the fitted curve at half-maximal effect. In a few lines:
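Kinetic, non-lysing viability readout. Seed HEK293 (600/well) with reagent, incubate 5 h at 37 C/5% CO2, pin 23 nL compound in DMSO, incubate at 37 C, read luminescence at 0, 8, 16, 24, 32, 40 h.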

A short description of experiment [8]: qHTS RealTime-Glo MT Cell Viability Assay in HepG2 cells - 0 hour (AID 1224889). Also: nearly all actives have a fitted effect of over 50% in size. Also: potency is read from the fitted curve at half-maximal effect. In a few lines: as §3
A short description of experiment [9]: A CellTox Green Cytotoxicity Assay to monitor cytotoxicity in HepG2 cells - 8 hour (AID 1224890). Also: nearly all actives have a fitted effect of over 45% in size. Also: potency is read from the fitted curve at half-maximal effect. The gist of the method:
as §2

A short description of experiment [10]: qHTS assay to identify small molecule antagonists of the estrogen receptor alpha (ER-alpha) signaling pathway using the BG1 cell line in the presence of 0.1 nM 17-beta-estradiol - cell viability counter screen (AID 1259241). Also: nearly all actives have a fitted effect of over 40% in size. Also: potency is read from the fitted curve at half-maximal effect. The gist of the method: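 Estradiol-stimulated (0.1 nM) VM7Luc4E2 cells exposed to compounds 22 hr; viability measured by fluorescence of cleaved CellTiter-Fluor substrate after 30 min.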

Experiment [11] can be described thus: qHTS assay to identify small molecule antagonists of the androgen receptor (AR) signaling pathway using the MDA cell line in the presence of 0.5 nM R1881 - cell viability counter screen (AID 1259242). Also: nearly all actives have a fitted effect of over 45% in size. Also: potency is read from the fitted curve at half-maximal effect. In a few lines:
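Cells seeded at 3,000/well and allowed 5 hr at 37C, 0% CO2 before compound transfer and R1881 (0.5 nM final) addition; 16 hr later, live-cell protease fluorescence indicated cytotoxicity.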

The nature of experiment [12]: qHTS assay to identify small molecule phospholipidosis (PLD) inducers (AID 1259344; active = well fitted curve in the direction sought with a large enough effect; an effect the other way counts as inactive or inconclusive). In a few lines: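 After 4 h attachment on collagen I, HepG2 cells were dosed with compound alongside LipidTOX Red, kept 24 h at 37 C, fixed, and imaged for lamellar phospholipid pits.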
Experiment [13] is described as follows: qHTS assay to identify small molecule HDAC inhibitors (AID 1259364).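 Also: wild-type HCT-116 cells with endogenous class I/II HDAC activity; top concentration of the series differs between compounds; nearly all actives have a fitted effect of over 45% in size.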 The gist of the method:
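HCT-116 wt cells, 1,500/well, overnight attach. Compounds (DMSO) 2 h, 37 °C. HDAC-Glo I/II, 30 min RT. Luminescence.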

Experiment [14] can be described thus: qHTS assay to identify small molecule HDAC inhibitors - cell viability counter screen (AID 1259365). In a few lines:
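After overnight seeding at 1,500 cells per well, wild-type HCT-116 cultures took up compounds in DMSO for 2hr at 37 C. Viable cell content came from luminescence with CellTiter-Glo.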

Experiment [15] in a line: qHTS assay to identify small molecule agonists of the sonic hedgehog signaling (Shh) pathway - cell viability counter screen (AID 1259366). Also: nearly all actives have a fitted effect of over 50% in size. Also: potency is read from the fitted curve at half-maximal effect. The gist of the method: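 Same-well cytotoxicity read. Gli1-Luc reporter 3T3 cells; compounds 24hr, 37C/5% CO2; CellTiter-Fluor fluorescence.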
Experiment [16] can be described thus: qHTS assay to identify small molecule antagonists of the sonic hedgehog signaling (Shh) pathway - cell viability counter screen (AID 1259367). Also: nearly all actives have a fitted effect of over 55% in size. Also: potency is read from the fitted curve at half-maximal effect. The gist of the method:
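Conditioned medium drove Shh signaling in 3T3 Gli1-Luc cells exposed to compounds at 37C and 5% CO2. Viability was determined from CellTiter-Fluor fluorescence, with reagent incubated 1 hr after 23 hr of treatment.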

The nature of experiment [17]: qHTS assay to identify small molecule agonists of the sonic hedgehog signaling (Shh) pathway (AID 1259368; calls by dose curve;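 also: NIH/3T3-derived 3T3Gli1-Luc cells carrying a stable Gli1-driven firefly luciferase reporter; series mostly up to about 92 µM; nearly all actives have a fitted effect of over 15% in size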). The gist of the method: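 Following a 24 hr incubation with DMSO-dissolved compounds at 37 C, 5% CO2, Gli1-Luc NIH/3T3-derived cells received luciferase reagent for 30 min at room temperature prior to luminescence measurement.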
Experiment [18] in a line: A CellTox Green Cytotoxicity Assay to monitor cytotoxicity in HEK293 cells - 16 hour (AID 1224888). Also: nearly all actives have a fitted effect of over 35% in size. The gist of the method: as §1
The target in experiment [19] is Estrogen receptor (Homo sapiens) (UniProt P03372). In words: qHTS assay to identify small molecule antagonists of the estrogen receptor alpha (ER-alpha) signaling pathway using the BG1 cell line in the presence of 0.1 nM 17-beta-estradiol (AID 1259244). Also: nearly all actives have a fitted effect of over 50% in size. The gist of the method:
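Luciferase signal from VM7Luc4E2 ERE-reporter cells, co-dosed with test compound and 0.1 nM final 17beta-estradiol for 22 h, read with ONE-Glo.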

Sequence of Estrogen receptor (Homo sapiens) (P03372 whole entry, looked up): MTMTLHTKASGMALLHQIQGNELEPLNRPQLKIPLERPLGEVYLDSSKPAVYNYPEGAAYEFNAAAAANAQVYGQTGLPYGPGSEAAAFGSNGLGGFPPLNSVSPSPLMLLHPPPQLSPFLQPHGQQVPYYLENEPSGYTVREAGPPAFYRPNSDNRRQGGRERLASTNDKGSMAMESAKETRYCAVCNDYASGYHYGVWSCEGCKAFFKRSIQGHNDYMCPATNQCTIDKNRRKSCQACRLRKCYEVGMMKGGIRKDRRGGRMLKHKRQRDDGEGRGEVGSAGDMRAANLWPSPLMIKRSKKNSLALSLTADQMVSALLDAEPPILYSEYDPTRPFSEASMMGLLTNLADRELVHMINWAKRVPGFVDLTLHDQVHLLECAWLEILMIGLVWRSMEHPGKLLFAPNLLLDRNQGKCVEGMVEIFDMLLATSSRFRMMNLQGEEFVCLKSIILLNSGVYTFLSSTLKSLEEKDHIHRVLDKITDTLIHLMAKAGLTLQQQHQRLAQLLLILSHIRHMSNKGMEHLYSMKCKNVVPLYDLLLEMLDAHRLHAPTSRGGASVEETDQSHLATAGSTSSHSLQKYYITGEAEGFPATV

For `CC1(C)O[C@@H]2C[C@H]3[C@@H]4CCC5=CC(=O)C=C[C@]5(C)[C@@]4(F)[C@@H](O)C[C@]3(C)[C@]2(C(=O)CO)O1`, the Potency entry in [1] is “inactive and 9.52 µM (active)”; in experiment [4] it was “inactive and 9.52 µM (active)”; in [8], 22 µM (active) and 12.3 µM (active). Besides, the Potency entry in experiment [2], in experiment [3], in [5], in experiment [6], in experiment [7] and in experiment [9] was “inactive” each time. Further, the Potency result in experiment [10], in experiment [11], in experiment [12], in experiment [13], in experiment [14] and in experiment [15] was “inactive” throughout. The Potency entry in experiment [16] is “inactive”. In addition, the compound was classed as inactive in [17].
As to `CN1[C@@H]2CC(OC(=O)[C@H](CO)c3ccccc3)C[C@H]1[C@@H]1O[C@@H]12` (stereo not given in full), the Potency entry in [1], in experiment [2], in experiment [3], in experiment [4], in [5] and in experiment [6] was “inactive” each time. Moreover, the Potency entry in [18], in [9], in [10], in experiment [11], in experiment [19] and in experiment [12] was “inactive” each time. The Potency entry in experiment [13], in experiment [14], in experiment [15] and in experiment [16] was “inactive” throughout. The compound was classed as inactive in [17].
In the case of `O=C1NC(=O)C(c2ccccc2)(c2ccccc2)N1`, the Potency result in experiment [1] is “inactive and 19 µM (active)”; in [3], “inactive and 21.3 µM (active)”; in [4], “inactive and 21.3 µM (active)”; in experiment [9] it was “inactive and 23.9 µM (active)”. The Potency entry in [2], in experiment [5], in experiment [6], in experiment [8], in [10] and in [11] was “inactive” each time. The Potency entry in experiment [12], in [13], in experiment [14], in experiment [15] and in experiment [16] was “inactive” in each case. For the same compound, the compound was called inactive in [17].
With `COc1ccc(CN(CCN(C)C)c2ccccn2)cc1`, the Potency result in experiment [1], in experiment [2], in experiment [3], in experiment [4], in experiment [18] and in experiment [9] was “inactive” throughout. Also, the Potency entry in experiment [10], in experiment [11], in [12], in experiment [13], in [14] and in [15] was “inactive” each time. The Potency result in experiment [16] was “inactive”. For the same compound, the compound was called inactive in experiment [17].
Turning to `CC(=O)CCC(=O)O`, the Potency entry in [1], in [2], in [3], in experiment [4], in [5] and in experiment [6] was “inactive” throughout. The Potency entry in [18], in experiment [9], in experiment [10], in experiment [11], in experiment [19] and in [12] was “inactive” each time. In addition, the Potency result in experiment [13], in experiment [14], in experiment [15] and in experiment [16] was “inactive” in each case. Also, the compound was called inactive in [17].
As for `Nc1c(N=Nc2ccc(-c3ccc(N=Nc4cc(S(=O)(=O)O)c5ccccc5c4N)cc3)cc2)cc(S(=O)(=O)O)c2ccccc12`, the Potency entry in experiment [1], in [2], in experiment [3], in experiment [4], in [18] and in [9] was “inactive” throughout. For the same compound, the Potency entry in [12], in experiment [13] and in [14] was “inactive” throughout. In addition, the Potency was 43.6 µM (active) in experiment [6]; 24.5 µM (active) in experiment [7]; 12.2 µM (active) in experiment [10]; 27.3 µM (active) in experiment [11]; 17.2 µM (active) in experiment [15]; 15.3 µM (active) in [16]. The compound was classed as inactive in [17].
As to `CCCCNC(=O)NS(=O)(=O)c1ccc(C)cc1`, the Potency entry in experiment [1], in experiment [2], in experiment [3], in experiment [4], in [5] and in experiment [6] was “inactive” in each case. In addition, the Potency entry in experiment [18], in experiment [9], in experiment [10], in experiment [11], in experiment [12] and in [13] was “inactive” in each case. Besides, the Potency entry in [14], in [15] and in experiment [16] was “inactive” in each case. Further, the call in experiment [17] was inactive.
With `CCN(Cc1c(F)cccc1Cl)c1c([N+](=O)[O-])cc(C(F)(F)F)cc1[N+](=O)[O-]`, the Potency entry in [1], in experiment [2], in experiment [3], in experiment [4], in experiment [5] and in experiment [18] was “inactive” throughout. Besides, the Potency entry in experiment [9], in experiment [10], in experiment [11], in experiment [13], in [14] and in experiment [15] was “inactive” each time. Also, in experiment [16], the Potency entry is “inactive”. In addition, the Potency in experiment [6] was 43.6 µM (active). Besides, the call in experiment [17] was inactive.
On to `O=c1[nH]cnc2c1ncn2[C@H]1CC[C@@H](CO)O1`, for which the Potency result in [1], in [2], in experiment [3], in experiment [4], in experiment [5] and in [6] was “inactive” in each case. The Potency entry in [18], in experiment [9], in experiment [10], in experiment [11], in experiment [19] and in experiment [12] was “inactive” each time. Further, the Potency result in experiment [13], in [14], in experiment [15] and in experiment [16] was “inactive” each time. In addition, the result in experiment [17] was inactive.
